From the supplement of paper PMC12067926
Values without a mark were called inactive.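 The calls were made as follows: active = growth AUC significantly below the DMSO wells by Dunnett test; inactive = the rest.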

System: Bacillus 1 (Bacillus foraminis)
Experiment: relative growth (AUC of 72 h growth curve relative to DMSO control, dAUC) (ratio); higher = more growth (less inhibition), active = hit call of the paper
Details: 20 µM
Method: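 Environmental bacterial isolates (Iceland stream sediment and Silwood Park soil) and whole stream-sediment communities were grown in LB from a 1:100 dilution with each pesticide at 20 µM (1% DMSO). A600 was read hourly for 72 h and the area under a spline-fitted growth curve (AUC) was computed. dAUC is the mean AUC of 3 biological replicates divided by the mean AUC of the DMSO controls. Significance was tested by Dunnett's test against the DMSO control.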

| SMILES | relative growth |
| --- | --- |
| N#Cc1c[nH]cc1-c1cccc2c1OC(F)(F)O2 | 0.935 |
| CO/C=C(/C(=O)OC)c1ccccc1Oc1cc(Oc2ccccc2C#N)ncn1 | 1.03 |
| COC(=O)N(C(=O)N1CO[C@@]2(C(=O)OC)Cc3cc(Cl)ccc3C2=N1)c1ccc(OC(F)(F)F)cc1 | 1 |
| CC[C@H](C)C1O[C@]2(C=C[C@@H]1C)C[C@@H]1C[C@@H](C/C=C(\C)[C@@H](O[C@H]3C[C@H](OC)[C@@H](O[C@H]4C[C@H](OC)[C@H](NC)[C@H](C)O4)[C@H](C)O3)[C@@H](C)/C=C/C=C3\CO[C@@H]4[C@H](O)C(C)=C[C@@H](C(=O)O1)[C@]34O)O2 (stereo not given in full) | 0.928 |
| CCC(C)(C)C(=O)OC1=C(c2ccc(Cl)cc2Cl)C(=O)OC12CCCCC2 | 0.975 |
| ClC1C(Cl)C(Cl)C(Cl)C(Cl)C1Cl (stereo not given) | 1.11 |
| CCNC(=O)NC(=O)/C(C#N)=N/OC | 1.04 |
| CSc1nc(NC(C)C)nc(NC(C)C)n1 | 0.945 |
| COCc1cnc(C2=NC(C)(C(C)C)C(=O)N2)c(C(=O)O)c1 (stereo not given) | 0.985 |
| CC1(C)[C@H](/C=C(\Cl)C(F)(F)F)[C@@H]1C(=O)OC(C#N)c1cccc(Oc2ccccc2)c1 (stereo not given in full) | 1.05 |
| CC1(C)C(C=C(Cl)Cl)C1C(=O)OC(C#N)c1cccc(Oc2ccccc2)c1 (stereo not given) | 1.11 |
| N#CCNC(=O)c1cnccc1C(F)(F)F | 1.03 |
| CC(C1CC1)C(O)(Cn1cncn1)c1ccc(Cl)cc1 (stereo not given) | 1.09 |
| CNC(=O)Oc1cccc2ccccc12 | 1.05 |
| N#CC(CCc1ccc(Cl)cc1)(Cn1cncn1)c1ccccc1 (stereo not given) | 0.836 |
| CCCCOC(=O)[C@H](C)Oc1ccc(Oc2ccc(C#N)cc2F)cc1 | 1.07 |
| Oc1ccccc1-c1ccccc1 | 0.868 |
| Cc1cc(C(C#N)c2ccc(Cl)cc2)c(Cl)cc1NC(=O)c1cc(I)cc(I)c1O (stereo not given) | 0.695 |
| N#Cc1nn(-c2c(Cl)cc(C(F)(F)F)cc2Cl)c(N)c1[S+]([O-])C(F)(F)F (stereo not given) | 1.01 |
| OC(Cc1ccccc1Cl)(Cn1nc[nH]c1=S)C1(Cl)CC1 (stereo not given) | 0.988 |

| SMILES | relative growth |
| --- | --- |
| O=C(Nc1ccccc1-c1ccc(Cl)cc1)c1cccnc1Cl | 1.01 |
| CCOCn1c(-c2ccc(Cl)cc2)c(C#N)c(Br)c1C(F)(F)F | 1.1 |
| C/C(=N\C#N)N(C)Cc1ccc(Cl)nc1 | 0.921 |
| CCSC(C)CC1CC(=O)C(/C(CC)=N/OC/C=C/Cl)=C(O)C1 (mixture of isomers) | 1.06 |
| CCN(CC)c1nc(C)cc(OP(=S)(OC)OC)n1 | 1.03 |
| CC1=NNC(=O)N(/N=C/c2cccnc2)C1 | 1.16 |
| Cc1nc(N(C)C)nc(OC(=O)N(C)C)c1C | 0.959 |
| Cc1cc(C(F)(C(F)(F)F)C(F)(F)F)ccc1NC(=O)c1cccc(I)c1C(=O)NC(C)(C)CS(C)(=O)=O | 1.16 |
| COCC(=O)N(c1c(C)cccc1C)[C@H](C)C(=O)OC | 1.06 |
| CCOC(=O)OC1=C(c2cc(C)ccc2C)C(=O)N[C@]12CC[C@@H](OC)CC2 | 1.03 |
| COc1cc(OC)nc(NC(=O)NS(=O)(=O)c2ncccc2C(=O)N(C)C)n1 | 1.08 |
| CCC(C)c1ccccc1OC(=O)NC (stereo not given) | 1.07 |
| N#Cc1cc(Br)c(O)c(Br)c1 | 0.916 |
| O=C(NC(=O)c1c(F)cccc1F)Nc1ccc(OC(F)(F)C(F)OC(F)(F)F)c(Cl)c1 (stereo not given) | 0.942 |
| CNC(=O)ON=C(C)SC | 0.996 |
| CC1COC(Cn2cncn2)(c2ccc(Oc3ccc(Cl)cc3)cc2Cl)O1 (stereo not given) | 1.11 |
| CON(C)C(=O)Nc1ccc(Cl)c(Cl)c1 | 1.04 |
| CC(C)OC(=O)C(C(=O)OC(C)C)=C1SCCS1 | 1.05 |
| CO/N=C(/C(=O)OC)c1ccccc1CO/N=C(\C)c1cccc(C(F)(F)F)c1 | 0.972 |
| CC(C)CC(C)c1sccc1NC(=O)c1cn(C)nc1C(F)(F)F (stereo not given) | 0.959 |
